The campaign covered roughly 290,000 compounds. About 3,000 (1%) were called active. Cut-off read from the data, not from the text of the source: active = inhibition mostly above about 36% (no sharp cut-off); inactive = mostly below about 34%. The full list was thinned out, with actives kept by preference.

The nature of the experiment: inhibition of NOD1-driven NF-kB reporter – cell-based, luminescence, uHTS, primary screen (AID 1578).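 Note: HEK-293T reporter cells stimulated with the NOD1 agonist gamma-tri-DAP.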 Particulars: NOD1-driven NF-kB luciferase reporter cells, at 4 µM, active compounds read high. Background: Reporter assays use an easily measured gene product as a stand-in for the process of interest.
Usually inhibition stands for the relative decrease from the control value, in per cent. Turning to `NS(=O)(=O)c1cccc(NC(=O)c2cc(=O)c3ccccc3o2)c1`, the inhibition was -9.2% (inactive). The same measure for `Clc1ccccc1N1CCN(c2ncnc3nc[nH]c23)CC1`: -13.5% (inactive); for `O=C(C#Cc1cccc([N+](=O)[O-])c1)c1ccccc1`: 55.8% (inactive). With `O=C(CSc1ncnc2c1oc1ccccc12)NCc1ccco1` the figure was 72.8% (active). The same measure for `COc1ccc2nccnc2c1[N+](=O)[O-]`: -0.6% (inactive).

Turning to `CC(=O)N(CCc1ccccc1C)Cc1cc2ccc(C)cc2[nH]c1=O`, the inhibition is -1% (inactive).

For the compound `Cc1cc(C)c2c(N)c(C(=O)Nc3nccs3)sc2n1`, the inhibition is 34.4% (inactive). With `Cc1cc(NC(=O)Nc2ccc(Cl)cc2)n(C)n1` the figure was -7.2% (inactive). With `CCCn1c(=S)[nH]c2ccccc2c1=O` the figure was -14.5% (inactive); with `COc1ccccc1C(=O)CSc1n[nH]c(N)n1`, 65.9% (active).

On to `COc1ccc(CNc2cccc3[nH]c(C(F)(F)F)nc23)cc1OC`, for which the inhibition was -14.9% (inactive). Turning to `O=C1C=C(NCc2ccccc2)c2ccccc2C1=O`, the inhibition is 78.8% (active). As for `CCOC(=O)c1c(COc2ccccc2)oc2ccc(O)cc12`, the inhibition is 0% (inactive). The same measure for `Cc1ccc(S(=O)(=O)N/N=C/c2ccccc2O)cc1`: -2.2% (inactive). As for `Cc1oc(S(=O)(=O)N2CCOCC2)cc1C(=O)Nc1ccc(Cl)cc1`, the inhibition was 0.4% (inactive). Consider `CCOC(=O)N1CCN(CC(=O)Nc2ccc(F)c(F)c2)CC1`, for which the inhibition is 10.6% (inactive). The same measure for `Cc1cc(=O)c2ccc(C(F)(F)F)cc2[nH]1`: -14.1% (inactive). Turning to `O=C(/C=C/Nc1ccc(F)cc1F)c1ccco1`, the inhibition was -11.6% (inactive).

In the case of `Cc1c(Cl)c(C(=O)N2CCCc3ccccc32)nn1C`, the inhibition was 0.6% (inactive).

As to `O=C(Oc1ccc(Br)cc1C(=S)N1CCOCC1)c1ccc(F)cc1`, the inhibition was -9.9% (inactive). The same measure for `O=C1c2ccccc2C(=O)N1CCCC(=O)N1CCCc2ccccc21`: -23.6% (inactive). The same measure for `N#Cc1cc(NCC2CCCO2)c([N+](=O)[O-])cc1C#N` (stereo unspecified): -23.8% (inactive); for `COc1cc(NC(=O)c2ccco2)c(OC)cc1NC(=O)CSc1ncc(-c2ccc(F)cc2)[nH]1`: -33.5% (inactive); for `Cc1ccc(/C=C2/SC(=S)N(CCCC(=O)Nc3cc([N+](=O)[O-])ccc3O)C2=O)cc1`: 71.1% (active).

Consider `CCc1cccc(N(C(=O)c2csnn2)C(C(=O)NC2CCCC2)c2cccnc2)c1` (stereo unspecified), for which the inhibition was -10.2% (inactive).

Take `CCN(CC)c1ccc(S(=O)(=O)N2CCOCC2)cc1NC(=O)CN1CCN(Cc2ccccc2)CC1`: the inhibition was -3.8% (inactive). Regarding `CC(C)N(C(=O)COC(=O)c1ccc(Cl)nc1)C(C)C`, the inhibition was -35.6% (inactive). The same measure for `COC(=O)c1ccc2c(=O)n(Cc3ccco3)c(SCC(=O)Nc3cc(C)on3)nc2c1`: -44.8% (inactive).

For the compound `CNC(=S)N/N=C/c1cn(Cc2ccc(F)cc2)c2ccccc12`, the inhibition is -6.2% (inactive). With `O=C(CCc1ccccc1)c1ccc2c(c1)OCCCO2`, the inhibition is -67.4% (inactive). With `CCOC(=O)N1CCN(C(=O)c2c[nH]c3ccc(S(=O)(=O)N(C)c4ccc(F)cc4)cc3c2=O)CC1` the figure was -23.5% (inactive); with `O=C(/C=C/c1cccc(C(F)(F)F)c1)Nc1cccc(C(F)(F)F)c1`, 75.5% (active). With `N#Cc1c(-c2ccccc2)c(C#N)c2nc3ccccc3n2c1N` the figure was 37.8% (inactive); with `COc1ccc(OC)c(CCNC(=O)c2ccccc2NC(=O)C2=C(C)OCCS2)c1`, -12.2% (inactive); with `S=C(NCc1ccco1)N1CCN(Cc2ccco2)CC1`, -6.3% (inactive). With `COc1cccc2cc(-c3cc(=O)oc4ccc(OCC(C)=O)cc34)oc12` the figure was 39% (inactive); with `Nc1nonc1-n1nnc(C(=O)N/N=C/c2ccccn2)c1CNc1ccccc1`, -11.6% (inactive); with `CC(C)(C)c1ccc(-c2cn(-c3ccc(Br)cc3)c3[n+]2CCCS3)cc1`, 57.2% (active). As for `COc1ccc(N2CCN(C(=O)C3CCN(S(=O)(=O)c4c(C)noc4/C=C/N(C)C)CC3)CC2)cc1`, the inhibition is -9.1% (inactive). With `Cc1cccc(C)c1NC(=O)c1ccc(-c2ccc(Cl)cc2Cl)o1`, the inhibition was 73.6% (active). With `CCOC(=O)c1c(C)sc2c1N(C(C)=O)c1cc(Cl)ccc1S2` the figure was 25.7% (inactive); with `COc1ccc2c(CC(=O)Nc3ccccc3N3CCOCC3)coc2c1`, 16.3% (inactive); with `Cc1sc2ncn(CC(=O)NCCCC(=O)N3CCCCC3)c(=O)c2c1C`, 12.4% (inactive).

Turning to `N#CC(C#N)=C1C=CC=CN1/C(=C\c1ccco1)C(=O)c1ccc(Br)cc1`, the inhibition is -10.9% (inactive). With `CCc1ccc(-c2nn(-c3ccccc3)cc2C2SCC(=O)N2Cc2ccco2)cc1` (stereo unspecified) the figure was 11.4% (inactive); with `c1ccc(-c2nnsc2-c2ccccc2)cc1`, 6.7% (inactive).

`CN(C(=O)COC(=O)c1cc(S(=O)(=O)N2CCCCC2)ccc1N1CCOCC1)C1CCS(=O)(=O)C1` (stereo unspecified): the inhibition is -0.1% (inactive). For `O=C(Nc1ccc([N+](=O)[O-])cc1)c1nc[nH]c1C(=O)NC1CCCCC1`, the inhibition is 80.7% (active). `CCn1ncc(NC(=O)Nc2cccc(C(F)(F)F)c2)c1C(N)=O`: the inhibition is -12.4% (inactive).

`O=C1C(=O)N(CCCN2CCOCC2)C(c2ccc([N+](=O)[O-])cc2)/C1=C(/O)c1ccc2c(c1)OCO2` (stereo unspecified): the inhibition was -24.9% (inactive). Regarding `C=CCn1c(Sc2ncc([N+](=O)[O-])s2)n[nH]c1=O`, the inhibition was 30.1% (active). `COc1cc(NC(=O)CN2CCN(c3ccccc3F)CC2)cc(OC)c1`: the inhibition was -13.5% (inactive). For the compound `COc1ccc(C(=O)Nn2c(SCC(=O)c3ccccc3)nc3ccccc3c2=O)cc1`, the inhibition was 43.6% (inactive). With `O=C(CCC1CCCCC1)Nc1nnc(C(F)(F)F)s1` the figure was 77.4% (active). With `Cc1occc1C(=O)Nc1ccc2c(c1)OCCO2` the figure was -15% (inactive); with `CC(=O)/C(N=Nc1cccc(C(F)(F)F)c1)=C(\C)O`, -26.4% (inactive). With `Nc1nc(COc2ccccc2C=O)nc(Nc2ccccc2)n1` the figure was -7.7% (inactive); with `Cc1cccc(N=Nc2ccc(O)c3ncccc23)c1`, 108% (active); with `CCOc1ccc(C(=O)O/N=C(\N)c2ccccn2)cc1`, 20.4% (inactive). Take `Fc1ccc(C2NCCn3cccc32)cc1` (stereo unspecified): the inhibition was 25.8% (inactive). The same measure for `Cc1ccc(C)c(SCC(=O)NNC(=O)c2ccccc2)c1`: -14.3% (inactive); for `COc1ccccc1/C=C/c1ccc2cccc(O)c2n1`: -8.4% (inactive); for `COc1ccc(-c2nnc(-c3cccnc3)o2)cc1OC`: -21.1% (inactive). Regarding `c1csc(-c2csc3ncnc(NCCCN4CCOCC4)c23)c1`, the inhibition was 30.7% (inactive).

Take `CCc1ccccc1NC(=O)Nc1ccc(F)cc1`: the inhibition is -25.3% (inactive). Turning to `COc1ccc(-c2cc(C3CCN(c4cc(Cl)nc(N)n4)CC3)[nH]n2)cc1`, the inhibition was 25.9% (inactive). The same measure for `O=c1oc2ccccc2cc1-c1ccccc1`: -31.9% (inactive); for `COc1ccc(C(=O)Oc2ccc(N(C)S(=O)(=O)c3ccccc3)cc2)cc1[N+](=O)[O-]`: 8.9% (inactive); for `CC(C)[C@H](NC(=O)N1CCn2c1nc1ccccc12)C(=O)N[C@H](C(=O)O)c1ccccc1`: 68.4% (active). As to `O=C(CN1CC[C@@]2(O)CCCC[C@H]2[C@@H]1c1ccc(F)cc1)NCc1ccco1`, the inhibition is -15% (inactive). The same measure for `CCCCN=C1NN=C(c2ccc3c(c2)OCCO3)CS1`: 14.8% (inactive); for `c1ccc(-c2nnsc2Sc2ccccn2)cc1`: -52.7% (inactive). The same measure for `Cc1oc(-c2cccs2)nc1CS(=O)CC(=O)NCc1ccc2c(c1)OCO2` (stereo unspecified): 1.1% (inactive). The same measure for `Cc1cc(S(=O)(=O)NCCc2ccccc2)c(C)s1`: 15.9% (inactive); for `O=C(O)/C=C/c1cccnc1`: -4.2% (inactive). In the case of `Fc1ccc(NC(=S)Nc2ccc(Cl)cc2Cl)cc1`, the inhibition is -28.8% (inactive). With `COc1ccc(Cc2nc3ccc(C(=O)N4CCCC4)cc3o2)cc1OC` the figure was 1.3% (inactive). Turning to `COCCC(=O)NC1CCCc2c1cnn2-c1cccc(C)c1C` (stereo unspecified), the inhibition is -25.1% (inactive).

As for `COc1ccc(N)c2c1C(=O)c1ccccc1C2=O`, the inhibition is -34.4% (inactive).

As for `Cc1cc(C)c(C#N)c(SCC(=O)c2cccs2)n1`, the inhibition was -63.4% (inactive).

As for `CCN(CC(=O)NCc1ccc(Cl)cc1)C(=O)/C=C/c1ccc(Cl)c([N+](=O)[O-])c1`, the inhibition was -18.8% (inactive). The same measure for `O=C(CCl)N(c1ccccc1)C1CCCCC1`: 34.4% (inactive).

Regarding `COC(=O)NC(=C(Cl)Cl)S(=O)(=O)c1ccccc1`, the inhibition is 74.9% (active). With `O=C(NC1CC1)C1CCN(C2CCN(C(=O)/C=C/c3cccc(F)c3F)CC2)CC1` the figure was -10.9% (inactive); with `CCCCNC(=O)Nc1c(C(=O)OCC)[nH]c2ccccc12`, -25.1% (inactive).

For `CC(c1ccccc1)c1nnc(NC(=O)c2ccc3c(c2)OCO3)s1` (stereo unspecified), the inhibition is 5.6% (inactive).

Regarding `O=C(O)CCCNC(=O)c1cncc(O)c1`, the inhibition is 15.1% (inactive). Consider `COC(=O)c1ccccc1NC(=O)CN1CCN(Cc2ccccc2)CC1`, for which the inhibition is 1.4% (inactive). For the compound `O=C(NCc1ccccc1)C(=O)Nc1nc(C23CC4CC(CC(C4)C2)C3)cs1`, the inhibition was 89.4% (active). The same measure for `COC(=O)[C@@H](NC(=O)NCc1cccs1)C(C)C`: 8.6% (inactive); for `Fc1ccccc1CNc1ncnc2sccc12`: 25.2% (inactive). As for `COc1ccc(NC(=O)N2CCC(O)(c3cccnc3)CC2)c(OC)c1`, the inhibition was 15.9% (inactive).

Take `N#CC(=C1N=c2ccccc2=N1)c1c(O)[nH]c2ccccc12`: the inhibition was 20% (inactive).

On to `Oc1ccc(-c2nc3ccccc3s2)cc1`, for which the inhibition is -6.1% (inactive). Consider `COc1ccccc1CNC(=O)CSc1n[nH]c(N)n1`, for which the inhibition is -8.6% (inactive).

Turning to `Cc1cccc(C)c1OCCN1C(=O)NC(C)(c2ccccc2)C1=O` (stereo unspecified), the inhibition was -8.3% (inactive).

The values are drawn from PubChem BioAssay AID1578 (Sanford-Burnham Center for Chemical Genomics, 2009).
